# Reference: ChEMBL document CHEMBL3988442, “University of Dundee, Small-Polar-MMV Screening Library” (2021)
# The campaign covered roughly 48,000 compounds. About 13,000 (27%) showed an effect of 50% or more. This is one part of the list.
# Tested on: Wolbachia pipientis
# Assay: Anti-Wolbachia Cell-Based Screen
# Assay type: functional
# Set-up: scale not given: in the data most compounds retested in dose-response had high values
# Conditions: 5 µM
row,SMILES,Percent Effect [%]
1,COc1ccc(F)cc1C(=O)N1CCCC(n2nc(C)nc2C)C1 (configuration not stated),-10.5
2,CCCC1CN(CCOC)C(=O)c2cccnc2O1 (configuration not stated),110.6
3,CCOc1cc(C(=O)N(C)C)ccc1NC(=O)c1ccsc1,-5.987
4,Cc1ccc(N2CCC3(CN(Cc4cccs4)CCC3(F)F)C2)nn1.O=C(O)C(F)(F)F (configuration not stated),80.15
5,Cc1cc(C[C@@H]2CCC[C@H]2NCc2ccccc2C(F)(F)F)on1.O=C(O)CC(O)(CC(=O)O)C(=O)O,-4.697
6,CC(OCc1ccccc1)C(=O)NC1CCN(CC(N)=O)CC1 (configuration not stated),-2.8
7,NC(=O)c1cn[nH]c1C1CCCN1C(=O)c1cnccn1 (configuration not stated),109.9
8,CN(Cc1cn2c(n1)CN(C(=O)c1cccnc1)CC2)Cc1ccco1,-4.152
9,Cc1n[nH]cc1CNCc1ccnc(OCC(F)(F)F)c1.Cl,-12.37
10,COc1ccc(Cc2ncc3c(n2)CN(C(=O)C(C)(C)C)C3)cc1,-16.53
11,CN(C)C(=O)N1CC[C@]2(O)CCN(C(=O)c3ccc(C#N)nc3)C[C@@H]2C1,0.1052
12,N#Cc1ccc(S(=O)(=O)Nc2cnn(C3CCOCC3)c2)cc1,136.3
13,CCN1CCN(c2ncc(-c3cc(C)no3)c(-c3ccco3)n2)CC1,110.6
14,Cc1ccc(N2CCCC(c3[nH]ncc3-c3ccccc3)C2)nn1 (configuration not stated),25.67
15,CN(Cc1cc(Cl)c2c(c1)OCO2)Cc1cscn1,1.61
16,CSCCc1c(-c2ccccc2)ncn1[C@H]1C[C@@H](C(=O)O)N(C)C1,9.47
17,CC(=O)NCc1ccc(C(=O)N2CCCc3c(F)ccc(C)c32)cc1,-14.03
18,O=C(CO)N1CCC(c2ccnc(Nc3cc(C(F)(F)F)ccn3)n2)C1 (configuration not stated),149.1
19,Cc1ccc2[nH]c(C(=O)NCCCn3ccnn3)c(C)c2c1,-11.21
20,O=c1[nH]ccc2cc(-c3cc(O)cc(CCC4CCCCN4)c3)ccc12 (configuration not stated),-30.56
21,CN1CCN(C(=O)C2CCCc3[nH]ncc32)CC1 (configuration not stated),-8.316
22,O=C(c1cccc(S(=O)(=O)NCCc2cscn2)c1)N1CCOCC1,-14.28
23,CCc1nc(C)c([C@H]2CN(C)C[C@@H]2C(=O)Nc2ccc3[nH]ncc3c2)[nH]1,2.29
24,O=C(NCCCn1cncn1)NCC(c1ccccc1)N1CCCC1 (configuration not stated),9.834
25,C[C@H]1CC[C@H](C(=O)N2CCC(n3cc(C4(O)CCCC4)nn3)CC2)CC1,3.706
26,Cc1nc(CN2CCC(C(=O)N(C)C3CCC(C)CC3)CC2)cs1 (configuration not stated),-8.684

row,SMILES,Percent Effect [%]
1,O=S(=O)(NC[C@H]1OC[C@@H](NCc2cccs2)[C@@H]1O)c1ccccc1,-1.267
2,Cn1ccnc1-c1ccccc1C(=O)N1CCc2c(nc(N)[nH]c2=O)C1,1.911
3,COc1ccc(C2CCCN2S(=O)(=O)N(C)CC(C)C)cc1 (configuration not stated),-5.01
4,O=C1OCCN1c1cccc(CNCc2cc(F)ccc2F)c1,6.854
5,NC(=O)C1CCN(CC(=O)NCCn2cc(Cl)cn2)CC1,-2.539
6,COCCN1CCCC(O)(CN2CCN(Cc3ccncc3)CC2)C1=O (configuration not stated),-1.626
7,COc1cccc(C(CO)NC(=O)Cc2ccc(F)c(Br)c2)c1 (configuration not stated),1.843
8,Cc1nc(CCN(C)C(=O)CN2C(=O)OC[C@@H]2c2ccccc2)no1,2.107
9,CCCc1nnc(NCc2ccc(OC)c(C#N)c2)o1,-5.74
10,Cc1nc(C(C)N(C)Cc2nc(CCC(C)C)no2)c(C)s1 (configuration not stated),1.881
11,CC(C)n1c(=O)c2ccccc2n(CCN2CCCCC2)c1=O,58.61
12,O=C(c1ccccc1)N1CC2(CCNC2)OCc2ccccc21 (configuration not stated),116.8
13,CN1CCC(c2cccc(-c3cccc(C(=O)O)c3)n2)CC1,172.2
14,O=C(Cc1ccc2c(c1)OCC2)Nc1nc[nH]n1,104.4
15,Fc1ccc(CNCCn2cccn2)cc1F,-6.914
16,Cc1ncncc1C(=O)N1CCCC(Cc2nccs2)C1 (configuration not stated),112.8
17,CNC(=O)CN1C(=O)CCC12CCCN(CCc1ccccc1)C2 (configuration not stated),-21.16
18,O=C(c1ncn2c(C3CCN(CC4CC4)CC3)ccnc12)N1CCCC1,-17.31
19,O=C(O)C(F)(F)F.O=C(O)C(F)(F)F.c1cc(CN2CCc3ncnc(C4CCOC4)c3CC2)ccn1 (configuration not stated),0.007603
20,Cc1noc(C(C)C)c1C(=O)NCCCN1CCNCC1.Cl,114.5
21,O=C(C1CCCO1)N1CCc2ncnc(NC3CCC3)c2CC1.O=C(O)C(F)(F)F (configuration not stated),103.9
22,Cc1ccc(C)c(C(NC2CCCC2)c2cccnc2)c1 (configuration not stated),-43.53
23,CNC(=O)CN(C(=O)c1ccccc1)[C@H]1C[C@H]2CCOC[C@H]2C1,119.3
24,Cc1ccc(NC2CCN(C(=O)c3ccsc3)CC2)nn1,-4.871
25,CC(C(=O)N1CCc2ccccc2C1)N(C)Cc1cscn1 (configuration not stated),-9.272
26,Cc1cc(=O)[nH]c(NC2CCN(S(=O)(=O)c3ccccc3)CC2)n1,124.4

row,SMILES,Percent Effect [%]
1,CN(C)CCCNC(=O)CNC(=O)N1CCc2c([nH]c3ccccc23)C1,22.94
2,Cc1c(CN2CCc3[nH]cnc3C2C(=O)O)[nH]c2ccc(F)cc12 (configuration not stated),4.217
3,COC1CCCN(C2CCN(c3cccc(-c4csc(C)n4)c3)CC2)C1 (configuration not stated),10.88
4,COc1ccc(F)cc1S(=O)(=O)N1CCC(Oc2ccc(Cl)cn2)CC1,-6.405
5,COc1ccc(C(C(=O)O)N2CCCN(C3CCCC3)CC2)cc1OC (configuration not stated),14.25
6,COC(=O)NCC(=O)NCC(C)(C)c1cccc(Br)c1,-15.07
7,CCS(=O)(=O)CC(=O)N1CCCC(c2noc(C(C)C)n2)C1 (configuration not stated),-6.108
8,Cc1nc(C#N)c(N2CCC(c3nc(-c4ccccc4)no3)CC2)o1,4.008
9,COc1ccc(C)cc1CCNS(C)(=O)=O,4.512
10,COc1ncnc2c1CCN(C(=O)Cc1cccc(F)c1)CC2,3.249
11,Cc1cc(N(C)Cc2cc(C)on2)n2nc(C)c(C)c2n1,-5.11
12,CCN(Cc1cc(Cl)ccc1OC)Cc1cc(C)nn1C,-10.03
13,CCOC(=O)c1ccc(N2CCN(Cc3c(C)nn(C)c3Cl)CC2)nc1,-11.85
14,Cc1cncc(NCc2ccccc2N2CCOCC2)c1,0.5273
15,O=C(C1CCCC1)N1CCCC(c2cccc(-n3ccnc3)n2)C1 (configuration not stated),109.1
16,CCCn1ncc(C(=O)N2CCN(C3CCSCC3)CC2)c1C,7.373
17,COCCNC(=O)[C@H]1CC[C@@H]2[C@@H](CCN2c2ncc(F)cn2)O1.O=C(O)C(F)(F)F,0.7223
18,COc1ccc(C(CO)NC(=O)Nc2cccc(C(C)=O)c2)cc1 (configuration not stated),-19.79
19,CCOCCN1CCn2c(C)nnc2C1,4.517
20,CC(=O)N1CCN([C@@H]2CCC[C@@H](NC(=O)c3cccnc3)[C@H]2O)CC1,122.9
21,COc1ncnc2c1CCN(Cc1cccc(C)n1)CC2,95.16
22,COc1c(CNC2CCN(c3ncccn3)CC2)c(C)nn1C,109.2
23,CC(C)c1nnc(N2C[C@@H]3CC[C@H](C2)N(CC2CCC2)C3)s1,78.31
24,CC(=O)c1cc(CC(=O)NCc2ccsc2)cs1,-1.009
25,Cl.NCCc1cn(Cc2ccccn2)c2ccccc12,119.5
26,Cc1ccccc1-c1cc(NC(=O)NC2CC2)n(CCO)n1,-65.06

row,SMILES,Percent Effect [%]
1,CCN1CCC(c2nnc(CN3CCCC3)n2C2CC2)CC1,-1.245
2,Cc1csc(-c2cccc(NC(=O)NCC(C)(C)C(N)=O)c2)n1,1.71
3,CN(Cc1ccc(F)cc1)C(=O)NCc1nnc2n1CCCCC2,-12.53
4,CN(CCn1cccn1)S(=O)(=O)c1cccc(Cl)c1C#N,-13.18
5,CCc1nc(CN2CCCC(N(C)Cc3cnn(C)c3)C2)no1 (configuration not stated),10.72
6,O=C(O)C(F)(F)F.O=C(O)[C@]12CCCN(C3CCOC3)C[C@H]1CN(c1nncs1)C2 (some centres not stated),113.4
7,CSCCNC(=O)c1coc(COc2ccc(F)cc2)n1,-7.576
8,CCc1cnc(C)nc1NCc1cnc2c(c1)CCC2,83.93
9,CC(CC(=O)Nc1ccc(C(=O)N(C)C)c(Cl)c1)n1cccc1 (configuration not stated),-5.842
10,COc1ccccc1-c1ccnc2nc(N3CCCCC3)[nH]c(=O)c12,113.6
11,CC(C)n1ccnc1C1CCN(Cc2ccc(Cl)c(F)c2)CC1,-2.763
12,CCCc1nc(N2CCC(CCO)CC2)c2cnn(C)c2n1,-6.253
13,CSc1ncc(C(=O)N2C[C@H]3CC[C@@H]2CN(c2ncccn2)C3)cn1,-34.6
14,CCn1c(C)cc(-c2csc(Cn3ccc(=O)[nH]c3=O)n2)c1C,-14.65
15,CCN(C)S(=O)(=O)NCC1(c2cccc(Br)c2)CC1,0.1722
16,Cc1cccnc1CN(C)C(C(=O)O)c1ccc(-c2ccn[nH]2)cc1 (configuration not stated),-12.44
17,Cc1ccc(NCCCNC(=O)NCC2CCS(=O)(=O)C2)nc1 (configuration not stated),4.563
18,CC1CN(CC2CCCC2)CCN1c1ccc2nncn2n1 (configuration not stated),-0.9162
19,CC(C)N(C)C(=O)C1=NOC2(CCN(C(=O)c3ccc(Cl)cc3)C2)C1 (configuration not stated),-15.34
20,CCc1cnc(N2CC[C@@H]3CN(CCC(C)C)S(=O)(=O)[C@@H]3CC2)nc1.O=C(O)C(F)(F)F,-2.106
21,COCCN1C(=O)CO[C@H]2CN(Cc3ccccc3OC)C[C@H]21,-3.474
22,Cc1nc(CSCCC(=O)NCc2ccc(-n3cncn3)nc2)cs1,103.5
23,CCc1noc(CNc2c(F)cccc2-n2cccn2)n1,-15.19
24,Cc1ccc(-c2nnc(NC(=O)c3ccn(C)c(=O)c3)[nH]2)s1,1.444
